Compound activity from PubChem BioAssay.
A selection: hits, their analogues and other compounds. The true share with any hit is near 3.5%.
CHRM1 PAM: human M1 muscarinic receptor positive allosteric modulators, primary screen, CHO-K1 cells, Fluo-8 calcium fluorescence, 1536-well | CHO-K1 hM1, ACh EC20; 0% = ACh EC20, 100% = maximal ACh | activation, % at 3 µM | 360,000 tested, 0.088% active; in the data active means activation above about 19%, passing the limit was not always enough
Target sequence (P11229 whole entry, looked up): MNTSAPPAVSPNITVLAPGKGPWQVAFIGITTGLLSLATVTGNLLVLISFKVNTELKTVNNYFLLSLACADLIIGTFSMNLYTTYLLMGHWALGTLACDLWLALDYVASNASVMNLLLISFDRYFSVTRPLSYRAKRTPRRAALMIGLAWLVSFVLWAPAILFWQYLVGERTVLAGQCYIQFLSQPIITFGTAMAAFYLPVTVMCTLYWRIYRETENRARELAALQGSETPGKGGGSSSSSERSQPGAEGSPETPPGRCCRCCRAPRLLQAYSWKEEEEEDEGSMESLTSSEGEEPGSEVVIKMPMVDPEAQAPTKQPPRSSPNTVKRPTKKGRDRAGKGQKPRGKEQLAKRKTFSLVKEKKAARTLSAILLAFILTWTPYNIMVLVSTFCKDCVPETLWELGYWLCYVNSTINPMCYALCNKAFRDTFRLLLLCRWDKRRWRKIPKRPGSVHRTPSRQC
Myeloid diff 2: induction of myeloid progenitor differentiation, primary screen, cell-based, flow cytometry, MLPCN library; 360,000 tested, 1% active; AID 624256, 2012; calls only at 10 µM; ER-HoxA9 myeloid progenitors, lysozyme-GFP differentiation;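 active means normalized GFP-positive differentiation at or above the plate's own cutoff, the solvent-only control mean plus 3 SD; inconclusive means no clear call, values can overlap the other calls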;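 further: cells exposed to compound for four days before flow analysis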
CHRM1 agonist: human M1 muscarinic receptor agonists, primary screen, Fluo-8 calcium fluorescence, CHO-K1 cells, HTS; Muscarinic acetylcholine receptor M1 (Homo sapiens), P11229; CHO-K1 hM1, agonist mode; 0% DMSO, 100% acetylcholine EC100; activation, % at 3 µM; 360,000 tested, 0.33% active; AID 588814, 2011;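 active means activation above the run's mean compound activation plus 3 SD, cut at about 16% in these data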;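 further: peak over basal fluorescence ratio within a 140 s kinetic read after compound addition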
CHRM1 antagonist: human M1 muscarinic receptor antagonists, primary screen, CHO-K1 cells, Fluo-8 calcium fluorescence, 1536-well | CHO-K1 hM1, ACh EC80 antagonist | Muscarinic acetylcholine receptor M1 (Homo sapiens), P11229 | inhibition, % at 3 µM | 360,000 tested, 1.3% active;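 active means percent inhibition above its own plate's cutoff, namely the mean of that plate's compound wells plus 3 SD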;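 further: peak over basal fluorescence ratio during 140 s after agonist addition; 0% = ACh EC80 plus DMSO and 100% = DMSO alone without agonist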
ATG4B inhibitor: ATG4B protease inhibitors, primary screen, biochemical, fluorescence, uHTS; 340,000 tested, 0.51% active; inhibition, % at 8.33 µM; AID 504462, 2011; ATG4B cleavage of LC3-PLA2, NBD-HPC fluorescence, 1 h; in the data active means inhibition above about 40%
SKN-1 block: suppressors of acrylamide-induced Pgst-4::GFP reporter in worms, primary screen, SKN-1 inhibitor project, whole organism, uHTS, GFP/RFP fluorescence ratio, strain VP596. 360,000 tested, 0.49% active. inhibition, % at 21.8 µM. C. elegans VP596 Pgst-4::GFP/RFP ratio, 24 h;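 active means interference check ratio from 0.5 to 1.5 plus GFP to RFP signal ratio inhibition reaching or exceeding a fixed threshold, cut at about 30% in these data, passing the limit was not always enough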
Myeloid diff CP1: inducers of myeloid progenitor differentiation, confirmation, cell-based, GFP/Mac1 flow cytometry, cherry pick 01 | shares compounds with Myeloid diff 2 | ER-HoxA9 myeloid progenitors, GFP/Mac1 double-positive flow | calls only | 2,300 tested, 2% active | AID 651706, 2012;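 active means share of green or green-and-red cells above 9 and 9% in run 1 or 4 and 3% in run 2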
GFP autofluor: counter-screen for myeloid differentiation promoters: compound fluorescence; shares compounds with Myeloid diff 2; ER-HoxA9 myeloid progenitors, no estrogen, GFP autofluorescence flow cytometry; vehicle wells 0%, positive control 100%; fluorescence response, % (concentration not given with the values); 2,300 tested, 7.4% active; AID 651707;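 active means over 5% cells positive for green fluorescent reporter, or over 2% positive for both it and APC stain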;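 further: range taken on the double positive population between DMSO and positive control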
Active calls of the source: *; i = inactive; ? = inconclusive; . = not tested or not shown; + = active, no number.

SMILES	CHRM1 PAM	Myeloid diff 2	CHRM1 agonist	CHRM1 antagonist	ATG4B inhibitor	SKN-1 block	Myeloid diff CP1	GFP autofluor
CC1CCCCC1NC(=O)C1CCN(S(=O)(=O)c2cccc3nonc23)CC1 (centres undefined)	12	i	-1	4	-15	5	.	.
Cc1cccc(C(=O)NC(=S)Nc2ccc(S(=O)(=O)N(C)c3ccccc3)cc2)c1	7	i	-1	-37	7	27	.	.
COc1cc(C(N)=O)cc(Br)c1OC	6	i	-3	-14	1	11	.	.
COc1ccccc1NS(=O)(=O)c1ccc(C(=O)N2CCCC(C(F)(F)F)C2)cc1 (centres undefined)	-2	i	7	11	-3	-1	.	.
CCc1nonc1NC(=O)COc1ccc(Cl)c(C)c1	-2	i	0	-1	0	10	i	0
CCC(c1nc2ccccc2[nH]1)N(Cc1cccnc1)C(=O)c1cc(-c2ccccc2)on1 (centres undefined)	-16	i	-10	10	.	10	.	.
COCCNC(=O)c1c(N)n(CCC2=CCCCC2)c2nc3ccccc3nc12	5	i	-2	-25	-8	6	i	0
O=C(O)C1=CCCc2ccc(F)cc21	14	i	-1	-19	-2	-1	.	.
O=[N+]([O-])c1ccc(C2=NCCO2)cc1	11	i	-2	-19	-4	-3	.	.
CC1=Nc2ccc(C)c3nc(C)cc(c23)N1c1ccc(C)cc1	-8	+	-10	11	1	1	i	0
CC(NC(=O)C12CC3CC(CC(C3)C1)C2)C(=O)N/N=C/C1=C(N2CCOCC2)C(=C\c2cccc([N+](=O)[O-])c2)/CC1 (centres undefined)	9	i	-4	-10	-13	-3	.	.
CC(C)(C)OC(=O)NCc1ccc(NC(=O)c2nc[nH]c2C(=O)NCCNC(=O)c2[nH]cnc2C(=O)Nc2ccc(CNC(=O)OC(C)(C)C)cc2)cc1	-5	i	-3	10	6	11	.	.
N#CC1C(=O)NC(=O)CC12CCCCC2 (centres undefined)	7	i	-2	-20	1	13	i	0
Cc1oc(C(=O)O)cc1CSc1nnc(-c2ccccc2)n1C	1	i	-4	0	2	5	i	1
COc1ccc(S(=O)(=O)N(c2onc(C)c2Cl)S(=O)(=O)c2ccc(OC)cc2)cc1	-3	i	1	15	-9	12	i	0
COc1cccc(NC(=O)C2C3C=CC4(O3)C2C(=O)N(CCCN2CCCCC2)C4C(=O)NC2CCCCC2)c1 (centres undefined)	9	i	-1	6	4	9	.	.
Oc1[nH]c2ccccc2c1/C=N/c1nccs1	-2	i	-2	-21	-11	5	i	2
O=C(Nc1ccccc1)/C(=C/c1cccc(Br)c1)NC(=O)c1ccco1	8	+	-6	-7	-14	-12	i	0
O=C(CN1CCN(C(=O)CCC(=O)N2CCC(c3ccccc3)=N2)CC1)Nc1ccc(F)cc1	17	i	8	0	-6	7	.	.
COc1ccc(S(=O)(=O)Nc2ccccc2C)cc1	6	i	-2	-1	-5	-16	i	0
Cc1cc(=O)oc2c(C)c(OCC(=O)NCc3ccccn3)ccc12	7	i	-2	-3	-3	19	.	.
CCCc1nc2c3ccccc3ccn2c1Cc1ccc(OC)cc1C	-5	+	-3	-25	.	18	+	1
CCOC(=O)c1ccc(N=c2sc(C(=O)OC)cc(=O)n2C2CC2)cc1	7	i	0	-5	-2	22	i	0
Cc1nc2ccc(S(=O)(=O)NCC(=O)N3CCC(C)CC3)cc2s1	7	i	1	-12	7	-12	i	0
O=C(O)COc1ccc(C(=O)Cc2ccc3c(c2)OCCCO3)c(O)c1	-1	i	-1	-1	-2	-6	i	0
SMILES	CHRM1 PAM	Myeloid diff 2	CHRM1 agonist	CHRM1 antagonist	ATG4B inhibitor	SKN-1 block	Myeloid diff CP1	GFP autofluor
Fc1ccc(NC(=S)NC2CCN(Cc3ccccc3)CC2)cc1	-9	i	-7	7	-1	-4	.	.
CCCS(=O)(=O)NC(=O)C1(C)CCCN(C(=O)c2cc(C)nn2C(C)(C)C)C1 (centres undefined)	1	i	-3	5	.	-3	i	0
CC(C)C(OC(=O)/C=C/c1ccc2c(c1)OCO2)C(=O)NC(N)=O (centres undefined)	8	i	-2	-3	-7	11	.	.
CC(OC(=O)/C=C/c1cccs1)C(=O)Nc1ccc(S(N)(=O)=O)cc1 (centres undefined)	3	i	0	-2	-12	-20	.	.
Oc1ccc(Br)cc1-c1cc(-c2ccccc2)n[nH]1	-3	i	-3	-13	8	9	.	.
CC(=O)Nc1ccc(-c2ccnc3c2CC(C(=O)Nc2cccc(C(F)(F)F)c2)O3)cc1 (centres undefined)	0	+	2	1	.	14	i	0
O=C(CN1C(=O)NC2(CCCCC2)C1=O)Nc1ccccc1Cl	4	i	-3	-7	-8	6	i	0
Cc1cc(=O)[nH]c(SCC(=O)c2ccc(F)c(C)c2)n1	13	i	-2	-24	0	-9	.	.
O=C(O)CSc1nnnn1-c1ccc2c(c1)OCCO2	2	i	-4	5	-5	-15	.	.
OC(c1ccccc1)(c1ccccc1)C1CCN(CCCOc2ccc3c(c2)CCCC3)CC1	.	+	.	.	.	4	i	0
COc1ccc(C(=O)N(C)CCCC2CCCC2)cc1OC1CCN(C(C)=O)CC1	16	i	-2	-22	-1	10	.	.
CCN(CC(=O)Nc1cc(Cl)ccc1C)C(=O)C1CC1	18	i	-1	-13	-9	-2	.	.
O=C(Cc1ccccc1)N1CCC(c2nc3ccccc3[nH]2)CC1	-5	i	-3	12	-5	-5	.	.
Cc1cc(C)cc(NC(=O)CSCc2cc(=O)n3ccsc3n2)c1	11	i	-3	-7	0	3	.	.
